Screen size: about 69,000 compounds; about 8,600 (12%) showed an effect of 50% or more. The full list was thinned out, with strong results kept by preference.
tested on: Plasmodium berghei; experiment: Screen against P. berghei liver stage (PbLuc), transformed with Luciferase, at 10uM; format: functional, HepG2; details: tested at 10 uM

Q: Which INHIBITION does the source give for `Cc1cc(Cc2ccccc2C)cc(C2CCCNC2)n1` (stereo not given) here?
A: -11.4%

Q: With `O=S(=O)(Cc1ccccc1F)NCCCN1CCCCC1` as the compound, how does the INHIBITION read?
A: 36.3%

Q: How did the INHIBITION turn out when `O=C(NCC1CCCO1)c1nc2c(s1)CCCN2Cc1ccccc1` (stereo not given) was run?
A: -57.7%

Q: For `Cc1cc(F)ccc1NS(=O)(=O)c1cc2c(c(C(=O)O)c1)OCCO2`, which INHIBITION is on record?
A: 25.1%

Q: For `COC[C@H]1CCCN1c1nccc(-c2cnn(-c3ccccc3C)c2)n1`, which INHIBITION is on record?
A: 78.5%

Q: For `Cc1cc(C)n(CC2CCCN2C(=O)CCc2ccco2)n1` (stereo not given), which INHIBITION is on record?
A: 27.25%

Q: `OCc1cc2ccccc2nc1N1CCCC1` was tested. Which INHIBITION did it give?
A: 16.8%

Q: Which INHIBITION does the source give for `O=C(CC1CC1)NC[C@]12COC[C@H]1CN(c1ncc(F)cn1)C2` here?
A: 1.48%

Q: For `CCc1ccc2nc(C)cc(C(=O)N3C[C@H]4CCC[C@@]4(CO)C3)c2c1`, which INHIBITION is on record?
A: 25.5%

Q: With `COc1cccc(CNC(=O)c2cc(C)nc(N3CCCCC3)n2)c1` as the compound, how does the INHIBITION read?
A: 4.97%

Q: `O=c1[nH]nc(CNCc2ccc(OC34CCCN(CC3)C4)cc2)[nH]1` (stereo not given) was tested. Which INHIBITION did it give?
A: 21.085%

Q: How did the INHIBITION turn out when `COCC(=O)N1CCc2nc(-c3cnccn3)nc(O)c2C1` was run?
A: 47.2%

Q: For `Cc1nc(CN2CCC3(CCN(c4cnn(C)c4)C3=O)C2)cs1` (stereo not given), which INHIBITION is on record?
A: -17.2%

Q: With `CN(C)CC1CN(Cc2nc(-c3ccccn3)no2)CCO1` (stereo not given) as the compound, how does the INHIBITION read?
A: -11.4%

Q: Which INHIBITION does the source give for `CCOc1ccc(C(=O)N2Cc3cnc(CC)nc3C2)o1` here?
A: -6.83%

Q: How did the INHIBITION turn out when `Cc1ccsc1CN(CCN(C)C)C(=O)c1cc2ccccc2[nH]1` was run?
A: 71%

Q: For `O=C(CN1CC(n2cccn2)C1)NCCc1ccc(F)cc1`, which INHIBITION is on record?
A: -19.4%

Q: `Cc1cccc(C)c1OCC(C)Nc1nc(N)nc2c1CCNC2` (stereo not given) was tested. Which INHIBITION did it give?
A: 42.6%

Q: Which INHIBITION does the source give for `O=C(c1cc(-n2cccn2)ccn1)N1CCOc2ccc(F)cc21` here?
A: 23.3%

Q: How did the INHIBITION turn out when `CCn1nnc2c1C(COCCN(C)C)CN(Cc1ccco1)C2` (stereo not given) was run?
A: 62.3%

Q: How did the INHIBITION turn out when `CCOc1ccc(Cl)c(C(=O)NCCS(N)(=O)=O)n1` was run?
A: 35.3%

Q: With `COc1nn(C)c2c1CCCN(C(=O)c1ccsc1)C2` as the compound, how does the INHIBITION read?
A: -15.7%

Q: With `CC(=O)NC1CCCN(C(=O)Nc2nnc(C(C)C)s2)C1` (stereo not given) as the compound, how does the INHIBITION read?
A: 52%

Q: Which INHIBITION does the source give for `CN(C(=O)CSc1ncc[nH]1)C1CC1` here?
A: 53.9%

Q: For `OCCOc1ccccc1CN1CCCC(O)(CO)C1` (stereo not given), which INHIBITION is on record?
A: 66.5%

Q: `Cc1cc(NCc2cc3n(n2)CCCN(C(=O)C2CCC2)C3)ncn1` was tested. Which INHIBITION did it give?
A: -2.46%

Q: With `CCN(CC)C(=O)c1nc2c(s1)CCN(C(=O)CCC(=O)OC)CC2` as the compound, how does the INHIBITION read?
A: 12.7%

Q: For `O=C1CCC(C(=O)Nc2cnn(-c3ccccc3Br)c2)N1` (stereo not given), which INHIBITION is on record?
A: 47%

Q: For `O=C(O)CCn1ccc(=O)c2cc(F)ccc21`, which INHIBITION is on record?
A: 38.1%

Q: `Cc1ccc(C(=O)NCC2(O)CCOCC2)cc1F` was tested. Which INHIBITION did it give?
A: 48.4%

Q: For `COCc1nc(CNc2cc(C)nc(-c3ccccc3)n2)no1`, which INHIBITION is on record?
A: -7.81%

Q: Which INHIBITION does the source give for `COc1ccc(CC(=O)N2CCCCC2Cn2cc(C)cn2)cc1F` (stereo not given) here?
A: -2.19%

Q: For `Fc1ccc(-c2nnc(CN3CCCC(Cn4cncn4)C3)o2)cc1` (stereo not given), which INHIBITION is on record?
A: -105%

Q: With `O=C(CC1[C@H]2CN(C(=O)Cc3ccccn3)C[C@@H]12)Nc1cccnc1` (stereo not given in full) as the compound, how does the INHIBITION read?
A: 39.4%

Q: For `CC(C)NC(=O)c1nnn(-c2cccc(F)c2)c1C1CC1`, which INHIBITION is on record?
A: -18.9%

Q: `CS(=O)(=O)N1C[C@H]2CC[C@@H](C1)N(C(=O)CCc1ccsc1)C2` was tested. Which INHIBITION did it give?
A: -34.8%

Q: Which INHIBITION does the source give for `c1ccc2c3c([nH]c2c1)C(c1nn[nH]n1)CCC3` (stereo not given) here?
A: 26.4%

Q: Which INHIBITION does the source give for `Cc1ccc(F)cc1-n1c(CN(C)S(C)(=O)=O)n[nH]c1=O` here?
A: 49.4%

Q: How did the INHIBITION turn out when `COC(=O)c1ccc(N2CCN(C(=O)c3ccc(=O)n(C)c3)CC2)cc1` was run?
A: 36.9%

Q: Which INHIBITION does the source give for `CS(=O)(=O)c1cccc(OCC(=O)N2CCCC2c2ccc[nH]2)c1` (stereo not given) here?
A: 61.6%

Q: Which INHIBITION does the source give for `COc1ccc2c(c1)OCC(CNc1cc(N)nc(SC)n1)C2` (stereo not given) here?
A: 69.8%

Q: With `CCC(C)Oc1ccccc1Cn1cc2[nH]cccc-2c1=O` (stereo not given) as the compound, how does the INHIBITION read?
A: 41.5%

Q: Which INHIBITION does the source give for `CN(Cc1cn2c(n1)CN(CC1CCOC1)CC2)Cc1ccco1` (stereo not given) here?
A: 53.2%

Q: Which INHIBITION does the source give for `CC(Cn1cccn1)NC(=O)Cc1csc(C(C)C)n1` (stereo not given) here?
A: 0.914%

Q: `O=C(O)c1nnn(-c2cccc(C(F)(F)F)c2)c1-c1ccncc1` was tested. Which INHIBITION did it give?
A: 65.6%

Q: `Cn1ncc(N2CCOC(CCNC(=O)NC(C)(C)C)C2)cc1=O` (stereo not given) was tested. Which INHIBITION did it give?
A: 71.2%

Q: Which INHIBITION does the source give for `O=C(c1ccncn1)N1CCC[C@]2(C[C@H](Oc3ncccc3F)CO2)C1` here?
A: -10.3%

Q: For `O=C1CN(C(=O)OCc2ccccc2)CC(O)CN1Cc1ccco1` (stereo not given), which INHIBITION is on record?
A: 34.3%

Q: `Cc1noc([C@H]2C[C@H]3CN(C(=O)Cc4ccsc4)CC[C@H]3O2)n1` was tested. Which INHIBITION did it give?
A: -14.1%

Q: For `Cc1ccc(-c2nc(C3CCN(C(=O)c4cnn(C)c4)CC3)no2)cn1`, which INHIBITION is on record?
A: 30.5%

Q: Which INHIBITION does the source give for `C[C@]1(O)CN(Cc2ccc(C(=O)O)cc2)CC[C@@H]1Oc1cccc(F)c1` here?
A: 15.9%

Q: With `COc1cccc(C(=O)NC(CC(=O)O)c2cccs2)c1OC` (stereo not given) as the compound, how does the INHIBITION read?
A: -7.31%

Q: `COc1ccc(CNc2c(N3CCN(C(C)=O)CC3)c(=O)c2=O)cc1` was tested. Which INHIBITION did it give?
A: 54%

Q: How did the INHIBITION turn out when `CC(=O)N1CCc2c(nc(-c3cccnc3)nc2N(C)CC(O)CO)C1` (stereo not given) was run?
A: -31.4%

Q: `CS(=O)(=O)N1CC2(CCN(CC3CCCCC3)C2)Cc2ccccc21` (stereo not given) was tested. Which INHIBITION did it give?
A: 48.2%

Q: Which INHIBITION does the source give for `Cc1cccc(C2CCCCCN2C(=O)c2cn(CC(N)=O)nn2)c1` (stereo not given) here?
A: -15.245%

Q: How did the INHIBITION turn out when `Cc1ccc(S(=O)(=O)N2CCC3(CC(C(=O)NC4CCC4)=NO3)C2)cc1` (stereo not given) was run?
A: 5.67%

Q: `CC(CNC(=O)CCn1cncn1)N1CCc2ccccc21` (stereo not given) was tested. Which INHIBITION did it give?
A: -7.7%

Q: Which INHIBITION does the source give for `Cc1noc(C)c1C(=O)N1CCC(c2cc3cnccc3[nH]2)CC1` here?
A: 13.335%

Q: How did the INHIBITION turn out when `CC(C)Nc1nc(N2CCCC2)nc2c1CCN(S(C)(=O)=O)CC2` was run?
A: 35.2%

Q: Which INHIBITION does the source give for `CC(=O)N1CC(=O)N(c2ccccc2)CC12CCN(CC1CC1)C2` (stereo not given) here?
A: 27.9%

Q: Which INHIBITION does the source give for `Cc1noc([C@H]2CC[C@@H]3[C@@H](CCN3S(=O)(=O)C3CC3)O2)n1` here?
A: -6.23%

Q: Which INHIBITION does the source give for `O=C(Cn1ccc2ccccc21)Nc1cc(N2CCCC2)ncn1` here?
A: 27.5%

Q: Which INHIBITION does the source give for `O=C(NC1(c2cccc(F)c2)CCOCC1)c1cc[nH]n1` here?
A: 13.5%

Q: Which INHIBITION does the source give for `O=C(c1ccco1)N1CCO[C@@H]2CN(CC3CC3)CC[C@@H]2C1` here?
A: 85.8%

Q: How did the INHIBITION turn out when `CNc1ncc(-c2ccc(NC(=O)[C@@H]3CCCCN3)cc2)cn1` was run?
A: 4.08%

Q: For `CC(C)c1nn(C)c(N2CCOCC2)c1CNC(C)c1ccccn1` (stereo not given), which INHIBITION is on record?
A: 23.7%

Q: How did the INHIBITION turn out when `CCOC(=O)c1sc(NC(=O)CCCC(=O)O)c(C#N)c1C` was run?
A: 28.2%

Q: Which INHIBITION does the source give for `CNc1cc(C2CN(Cc3coc(C)n3)CCO2)nc(C)n1` (stereo not given) here?
A: -3.31%

Q: For `NC(=O)C1CCN(C(=O)NC(Cc2ccccc2)C(F)(F)F)CC1` (stereo not given), which INHIBITION is on record?
A: -82.2%

— ChEMBL document CHEMBL4513216, “Probing the Open Global Health Chemical Diversity Library for Multistage-Active Starting Points for Next-Generation Antimalarials” (ACS Infect Dis, 2020)
